# A selection: hits, their analogues and other compounds. The true share with any hit is near 12%.
# Sm TGR inh = inhibitors of Schistosoma mansoni thioredoxin glutathione reductase | Q962Y6 | purified TGR, DTNB reduction, TNB absorbance 405 nm | Potency, µM (top dose mostly 114 µM), without a hit: at the top dose activity change, negative = inhibition, actives largely listed as inhibitors | actives 3% (n = 360,000); active = well fitted inhibition curve with a large enough effect; inconclusive = small, poorly fitted or top-dose-only effect; inactive = no such curve, though single readings can be large or run the other way; also: potency is read from the fitted curve at half-maximal effect; % is scaled to controls: 0 for no effect and ±100 for the full control effect; nearly all actives have a fitted effect of over 60% in size
#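 TGR 20 nM + NADPH 100 uM (dispensed conc.), cpd preinc 15 min RT; start with NADPH (500 uM addition) then DTNB (15 mM addition). Kinetic TNB absorbance, 405 nm filter. Four-parameter Hill fit across titration.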
# CHX counter = counter-screen hit for Shiga toxin inhibitors, cycloheximide | cell reporter, cycloheximide protein synthesis inhibition counterscreen | max response, % | actives 12% (n = 300,000) | AID 2314; in the data active = max response mostly above about 13%, no sharp cut-off; inactive = mostly below about 14%; also: read at 38.3 µM for the half of the compounds with a filed dose; 0% is about no effect
# FMDV inh = blocks foot and mouth disease virus; Potency, µM (series often up to 57.9 µM), for inactives: at the highest dose activity change, negative = inhibition, actives largely listed as inhibitors; FMDV antiviral cell-based qHTS; actives 1.2% (n = 410,000); calls by dose curve; tested in HEK293T cells; also: read-out not given here; potency is read from the fitted curve at half-maximal effect; % is scaled to controls: 0 for no effect and ±100 for the full control effect; nearly all actives have a fitted effect of over 45% in size
# Shiga toxin inh = blocks Shiga toxin action in Vero cells. inhibition, % at 38.7 µM. Vero cells, Shiga toxin protein synthesis inhibition reporter. actives 9.2% (n = 290,000). AID 2315; in the data active = inhibition mostly above about 28%, no sharp cut-off; inactive = mostly below about 43%; also: 0% is about no effect
# Numbers without * were called inactive; ? = inconclusive; nt = not tested or not shown.
SMILES,Sm TGR inh,CHX counter,FMDV inh,Shiga toxin inh
O=C(NCc1cccs1)c1ccccc1C(=O)NCc1cccs1,7.9%,-1.5,3.4%,-7.1
CN(C)CC(=O)c1ccc(-c2ccccc2)cc1,?,23.7*,-3.5%,99.3
CCOc1ccc(-c2nc(-c3ccncc3)no2)cc1OCC,4.0%,16.8*,28.3%,40.3*
Cc1ccc(C)c(-c2nnc(NC(=O)c3ccc([N+](=O)[O-])o3)o2)c1,35.5µM*,nt,-12.9%,nt
O=c1c2sc(-c3ccccc3)cc2nc2n1CCCCC2,-9.1%,53.4*,10.9%,55.6*
Cc1ccc(C(=O)c2cn(Cc3ccccc3F)c3cc4c(cc3c2=O)OCO4)cc1,1.4%,nt,-22.8%,nt
COc1cc2c(C(=O)N3CCN(c4cccc(C)c4)C(C)C3)cn(CC(C)C)c(=O)c2cc1OC (stereo not drawn),-11.0%,nt,-18.1%,nt
Cc1ccc(CNC(=O)c2cccn2-c2nnc(N3CCCCC3)s2)cc1,5.4%,nt,?,nt
COc1ccc(CNc2nc(-c3ccco3)nn2C(=O)CC(C)C)cc1,-22.7%,nt,11.1%,nt
COC(=O)c1c(CSc2cccc(C)c2)noc1C(=O)NCc1ccco1,-21.6%,21.5*,-10.2%,23.3
COC(=O)C1=C(C(=O)OC)C(c2ccccc2O)c2sc(=O)[nH]c2S1 (stereo not drawn),39.8µM*,-3.7,-13.7%,-5.0
COc1ccc(C(=O)O/N=C2\CCCc3nonc32)cc1,-0.1%,-1.0,-7.0%,-2.6
CCOc1ccc(NC(=O)CN(C)C(=O)C2CC(=O)N(Cc3ccco3)C2)cc1OCC (stereo not drawn),44.7µM*,nt,-10.4%,nt
CCOC(=O)NC(=O)CSc1nc(C)cc(C(F)(F)F)c1C#N,-16.4%,31.0*,46.3%,83.7*
NC(=O)COc1ccc(NC(=O)OCc2ccccc2)cc1,0.4%,23.6*,50.2%,35.7*
Cc1cc(OCC(=O)Nc2cc(-c3nc4ccccc4[nH]3)ccc2C)ccc1Cl,-3.6%,nt,?,nt
Cc1ccc(NC(=O)COc2ccc(-c3nn(C)c(=O)c4ccccc34)cc2)c(C)c1,-1.2%,nt,?,nt
O=C(COc1ccccc1)Nc1ccc(Cl)cc1C(=O)c1ccccc1,5.8%,5.1,-19.0%,-3.4
CCN(CC)S(=O)(=O)c1ccc(S(=O)(=O)N(CC(=O)Nc2ccccc2)Cc2ccco2)cc1,28.2µM*,-1.2,?,16.6
CCn1c(C(=O)Nc2c(C)cccc2C)cc2sc(Cl)cc21,-5.0%,nt,?,nt
COc1ccc(/C=N/N2CCOCC2)cc1OCc1ccccc1,0.8%,8.7,-3.7%,16.4
Cc1ccc(NC(=O)/C=C\C(=O)NCC(=O)O)cc1C,1.78µM*,-2.0,-16.3%,-3.3
N#Cc1ccc(Nc2nc(-c3ccc(O)cc3O)cs2)cc1C(F)(F)F,1.3%,nt,35.5µM*,nt
Cc1ccc(-c2nc(SCC(=O)N3CCc4ccccc43)c3c(=O)n(C)c(=O)n(C)c3n2)cc1,0.6%,nt,-6.9%,nt
O=C(CCOc1ccccc1)Nc1ccc([N+](=O)[O-])cc1,-0.7%,23.2,33.0%,36.6*
SMILES,Sm TGR inh,CHX counter,FMDV inh,Shiga toxin inh
CCc1ccc(NC(=O)c2ccc3c(c2)C(=O)N(CCOC)C3Nc2ccc(CC)cc2)cc1 (stereo not drawn),-1.8%,23.1*,28.1%,66.7*
O=C(Cn1cnc2ccccc2c1=O)N1CCOCC1,6.4%,2.8,-16.2%,2.2
COc1ccc(C(=O)/C=C2/Sc3cc4c(cc3N2C)OCO4)cc1,7.0%,0.5,2.9%,-10.8
S=C(Nc1ccc(Cl)cc1)c1nc2ccccc2[nH]1,-1.2%,59.3*,-23.4%,65.9*
CCOc1ccc(NC(=S)Nc2ccc(OCC)cc2)cc1,14.6%,-2.1,-18.9%,23.8
Cc1cc2n(n1)SC(Nc1ccccc1)N2 (stereo not drawn),?,31.7*,17.5%,143.2
Cc1ccc(CNC(=O)CN(c2ccc(Cl)cc2)S(C)(=O)=O)cc1,-13.0%,12.1*,43.4%,nt
COc1ccc(C(=C2C(=O)Nc3ccccc32)c2ccc(OC)cc2)cc1,nt,4.7,nt,-7.1
CC(=O)c1cccc(NC(=O)c2ccc([N+](=O)[O-])o2)c1,nt,nt,1.7%,nt
O=C(N/N=C/c1ccccn1)c1cc(Br)ccc1O,5.9%,32.4*,-5.9%,48.4*
CCOC(=O)c1csc(NC(=O)CN2CCN(C)CC2)n1,5.3%,-1.7,-22.1%,5.3
Cc1ccc2cc(CN(Cc3ccco3)C(=O)c3cccs3)c(=O)[nH]c2c1,39.8µM*,8.9,-12.0%,11.9
CCn1c(-c2ccc(F)cc2)cnc1SCC(=O)N1CCc2ccccc21,10.5%,34.1*,nt,96.7*
O=C(Oc1ccc(N2C(=O)C3C4CCC(C4)C3C2=O)cc1)c1ccco1 (stereo not drawn),-2.6%,0.8,2.2%,-9.4
COc1cc(CNc2ccc3[nH]c(=O)[nH]c3c2)ccc1OCc1ccccc1F,0.0%,19.3*,-15.2%,36.8*
COCCN1CCN(c2cc(-c3ccccc3)nc3cc(-c4cccc(F)c4)nn23)CC1,-1.5%,-2.8,14.1µM*,11.3
Cc1ccc(C(=O)Nc2nccc(C)n2)cc1,-15.8%,12.2,57.7%,nt
Cc1ccc(C(=O)NC2CCc3ccccc3C2=O)cc1 (stereo not drawn),-10.2%,30.3*,35.0%,64.8*
CN(C)/N=C/c1ccc(/C=N/NC(N)=S)o1,-4.6%,-1.2,32.9%,-3.6
COc1ccc(NC(=O)Nc2cc(C(=O)NCc3ccc(C)cc3)ccc2N2CCCC2)cc1,4.9%,nt,12.8%,nt
O=C(CCCO)N/N=C/c1ccccc1[N+](=O)[O-],-7.9%,0.8,38.1%,38.8*
COc1ccc(/C=N/NC(=O)CNC(=O)COc2ccccc2)cc1,-9.3%,-2.6,-17.2%,-5.3
CN(C)C(=O)CSc1cnc2ccccc2n1,2.2%,3.6,5.1%,14.1
O=C(NCC1(N2CCOCC2)CCCC1)c1cnn(-c2nccc(-c3cccs3)n2)c1C1CC1,nt,nt,-3.6%,nt
CC(=O)Oc1cc(OC(C)=O)c2c(c1)OC(c1ccc(OC(C)=O)c(OC(C)=O)c1)C(OC(C)=O)C2 (stereo not drawn),nt,nt,2.2%,nt
SMILES,Sm TGR inh,CHX counter,FMDV inh,Shiga toxin inh
CCC[C@@H]1NC(=O)[C@@H](NC(C)=O)CSSC[C@@H](C(N)=O)NC(=O)CNC(=O)[C@H](Cc2c[nH]c3ccccc23)NC(=O)[C@H](CCCN=C(N)N)NC(=O)[C@H](Cc2ccc3ccccc3c2)NC(=O)[C@H](Cc2cnc[nH]2)NC(=O)[C@H](CCCN=C(N)N)NC1=O,nt,2.8,nt,-2.8
COC(=O)c1noc(-c2ccc(OC)cc2)n1,1.2%,1.2,-8.8%,-14.9
CC(=Nc1ccccc1)C1=C(O)CC(C)(C)CC1=O,0.5%,21.6*,36.3%,44.7
O=C(Cn1cccc1C(=O)c1ccccc1)NCc1ccccc1Cl,6.4%,37.6*,43.8%,75.0*
O=C(CCCOc1ccccc1)Nc1ncccn1,-2.3%,31.5*,42.9%,37.6*
Cc1c(Nc2nc(-c3ccc(Cl)cc3)cs2)c(=O)n(-c2ccccc2)n1C,-7.5%,-2.7,?,-11.4
CC1(C)CC(=O)C=C(/C=C/c2ccccc2)C1,-30.7%,nt,-4.8%,nt
Cc1cc(C)cc(NC(=O)c2cc(C)nc3c2c(C)nn3-c2ccccc2)c1,9.1%,nt,-1.8%,nt
O/C(=C\c1ccc2ccccc2n1)c1ccc(O)cc1O,-0.5%,32.7*,-85.6%,38.9*
CCc1cc2c(cc3c(=O)n(CC(=O)NCc4cc(Br)ccc4OC)ncn32)s1,16.7%,nt,-4.3%,nt

# Screens: PubChem BioAssay, National Center for Advancing Translational Sciences (NCATS)
